Values joined by “and” are separate entries in the source; they are usually repeats but may differ in a detail not shown here. Identical values can stand only once. About 860 (78%) of roughly 1,100 compounds were called active. Not shown: some 19% with an inconclusive outcome. Calls come from the whole dose curve; as a rule, active = well fitted activation curve with a large enough effect; inconclusive = small, poorly fitted or top-dose-only effect; inactive = flat fitted curve, though single readings scatter. The set was probably picked from earlier hits. The list shows a part of the results.
Potency is the fitted concentration of half-maximal effect.

This assay is described as follows: qHTS of Nrf2 Activators: Hit Validation in Primary Assay. Note: nearly all actives have a fitted effect of over 70% in size. Conditions: Nrf2/ARE reporter cell assay; Potency: activation; series mostly up to 46.1 µM. The procedure, abridged:
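AREc32 cells stably carrying an ARE-driven firefly luciferase, plated overnight, then exposed 24 h at 37 °C to compounds at several concentrations. ARE activation read as luminescence with Steady-Glo after 30 min at room temperature.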
For orientation: In qHTS, concentration-response curves come from the screen itself.
For `O=C(N/N=C/c1ccc(Br)s1)c1cccs1`, the Potency was 2.91 µM (active). On to `C=C1C2=C(C(=O)N1OC)[C@@H](O)[C@@](C)(O)[C@@H](CCCCC)O2`, for which the Potency was 23.1 µM (active). Regarding `N/C(=N\OC(=O)c1cccc2ccccc12)c1ccc(Br)cc1`, the Potency was 9.2 µM (active). For `Brc1cc(Br)c2nc(-c3cccs3)ccc2c1`, the Potency was 4.11 µM (active).

`Cc1ccc([N+](=O)[O-])cc1NC(=S)NC(=O)c1ccco1`: the Potency is 4.11 µM (active). In the case of `O=c1c2ccccc2oc2ccc(-c3ccc4cc[nH]c4c3)cc12` it was 3.66 µM (active). Next, `CC1CCCCC1NC(=O)COC(=O)c1c2c(nc3ccccc13)/C(=C/c1ccco1)CC2` (centres undefined): 8.2 µM (active). In the case of `CCOC(=O)c1ccccc1N/C=C/C(=O)c1ccccc1` it was 3.26 µM (active); in that of `O=C1C2C(C(=O)N1/N=C/c1ccc([N+](=O)[O-])o1)C1C=CC2C12CC2` (centres undefined), 18.4 µM (active). On to `CC(=O)N1CCc2c(sc(NC(=O)CCS(=O)(=O)c3ccccc3)c2C#N)C1`, for which the Potency was 18.4 µM (active). As for `C/C(=N\Nc1ccc2nncn2n1)c1ccc(Cl)s1`, the Potency is 3.66 µM (active). Consider `Cn1c(N)c(C(=O)COC(=O)c2nc(Cl)ccc2Cl)c(=O)n(C)c1=O`, for which the Potency is 1.46 µM (active). On to `Cc1ccc(S(=O)(=O)c2nc(S(C)(=O)=O)sc2N2CCN(C)CC2)cc1`, for which the Potency is 5.17 µM (active). As for `Cc1ccc(-c2nc(C=Nc3ccc(O)cc3)c(O)o2)cc1`, the Potency is 16.4 µM (active).

On to `C/C(=N\Nc1ccccn1)c1ccc(Br)s1`, for which the Potency is 7.31 µM (active). Next, `N#C/C(=C\c1c(Oc2ccc(Cl)cc2)nc2ccccn2c1=O)C(=O)NC1CCS(=O)(=O)C1` (centres undefined): 2.06 µM (active). Take `O=C(N=Nc1c(O)[nH]c2ccc(Br)cc12)c1ccco1`: the Potency is 3.26 µM (active). In the case of `COc1cccc(-c2nc(-c3ccccc3)no2)c1` it was 2.91 µM (active). `COc1ccccc1NC(=O)/C(C#N)=C/c1cccn1C`: the Potency is 20.6 µM (active). Regarding `O=C(Nc1cc(Br)ccc1O)c1cnn2c(C(F)F)cc(C3CC3)nc12`, the Potency is 3.26 µM (active).

For the molecule `CCC1C/C(=C/c2cccs2)C(=O)/C(=C/c2cccs2)C1` (centres undefined), the Potency was 2.31 µM (active).

In the case of `COc1ncccc1-c1cc2nc(NCCNC(C)=O)n(C)c(=O)c2s1`, the Potency was 2.59 µM (active). In the case of `O=C1/C(=C\c2ccc(Cl)cc2)CCC1CNc1ccc(Cl)cc1` (centres undefined) it was 3.66 µM (active); in that of `C/C(=N\NC(=S)NCC(C)(C)C)c1cc(F)cc(F)c1O`, “inactive”; in that of `O=C(Nc1ccc2c(c1)C(=O)NC2=O)c1ccccc1`, 20.6 µM (active).

Turning to `COc1ccc(NC(=O)c2ccc([N+](=O)[O-])s2)c([N+](=O)[O-])c1`, the Potency was 9.2 µM (active). Next, `Cc1cc(C)c(C#N)c(SCC(=O)c2cccs2)n1`: 5.17 µM (active); `Cc1nc(NC(=O)/C=C/c2ccccc2)n[nH]1`: 3.66 µM (active); `N#C/C(=C(/O)c1ccco1)c1nc2ccccc2s1`: 1.64 µM (active) and 2.06 µM (active).

With `Cc1cccc(NC(=O)Nc2ccc(Br)cc2)n1`, the Potency is 8.2 µM (active). In the case of `COC(=O)c1sccc1NC(=O)c1cccc(F)c1` it was 18.4 µM (active). Consider `O=C(Oc1cccc(-c2cnc3ccccc3n2)c1)c1ccco1`, for which the Potency is 3.26 µM (active).

Turning to `CCn1c(NC(=O)c2cccs2)nc2ccccc21`, the Potency is 5.17 µM (active). In the case of `Cc1ccc2c(N)c(C(=O)c3ccccc3)sc2n1` it was 14.6 µM (active); in that of `Cc1cccc(-c2nnc(-c3cccc4ccccc34)o2)c1`, 5.17 µM (active). As to `COC(=O)c1scc(C)c1NC(=O)c1ccc(Cl)cc1`, the Potency is 3.66 µM (active). Next, `O=C(NNC(=O)C12CC3CC(CC(C3)C1)C2)c1cccc([N+](=O)[O-])c1`: “inactive”; `O=C(/C=C/c1cccc([N+](=O)[O-])c1)n1cnc2ccccc21`: 4.61 µM (active).

Consider `Clc1cc(Cl)cc(Nc2ncnc(-n3cccc3)n2)c1`, for which the Potency is 2.59 µM (active). `COC(=O)c1cc(S(=O)(=O)C(C)C)c(S(C)=O)s1` (centres undefined): the Potency is 20.6 µM (active). `CC(=O)N(/N=C1\Sc2ccccc2C1=O)c1ccccc1`: the Potency is 20.6 µM (active). In the case of `O=[N+]([O-])c1ccc(/C=N/Nc2ccc3ccccc3c2)o1` it was 2.91 µM (active). `NC(=O)N/N=C/c1ccccc1OC(=O)c1ccccc1Br`: the Potency was 3.26 µM (active). Turning to `COc1cc2c(cc1NC(=O)c1ccccc1F)CCCC2`, the Potency was 6.51 µM (active). Next, `S=c1[nH]nc(-c2cccnc2)n1/N=C/C(Cl)=C\c1ccccc1`: 14.6 µM (active).

For the molecule `Brc1cc(Cc2nnc(-c3ccccc3)o2)c(Br)s1`, the Potency was 8.2 µM (active). As for `O=[N+]([O-])c1cncc([N+](=O)[O-])c1Nc1cccc(O)c1`, the Potency is 14.6 µM (active). Next, `O=C(C=Cc1ccccc1Cl)c1ccccc1`: 18.4 µM (active); `CCCC(=O)Nc1sc(C)c(C)c1C#N`: 14.6 µM (active); `Cc1ccc([N+](=O)[O-])c(OCc2ncc(Cl)n2C)c1`: 18.4 µM (active). Next, `[O-][n+]1onc2c3ccnnc3ccc21`: 10.3 µM (active); `Clc1cccc(Cc2c(-c3ccccc3)nc3c4ccccc4ccn23)c1`: 11.6 µM (active); `O=c1c2ccccc2oc2cc(Br)ccc12`: 2.59 µM (active). Next, `O=C(Nc1cccc2nsnc12)c1cccs1`: 2.91 µM (active). In the case of `CCN(C(=O)Cn1nnc2sc(-c3ccccc3)cc2c1=O)c1cccc(C)c1`, the Potency is 2.31 µM (active). Next, `O=C(CSc1nccc(-c2cccs2)n1)Nc1cccc(Cl)c1`: 2.06 µM (active); `COCCN(C(=O)COC(=O)/C=C/c1ccccc1Cl)c1c(N)n(Cc2ccccc2)c(=O)[nH]c1=O`: 11.6 µM (active). In the case of `COCCNC(=O)c1ccc(-n2c(-c3ccccc3)cc3c2CCC(C)C3)cc1` (centres undefined) it was 16.4 µM (active); in that of `CN(C)CCN(C(=O)/C=C/c1cccs1)c1nc2c(F)cc(F)cc2s1`, 2.91 µM (active); in that of `COCCNc1ccc(-c2nc(-c3ccco3)no2)cc1[N+](=O)[O-]`, 1.46 µM (active). `Cc1cccc(CC2S/C(=N/N=C/c3ccco3)NC2=O)c1` (centres undefined): the Potency is 0.206 µM (active). Turning to `Brc1ccccc1C1N=C(c2ccccc2)NO1` (centres undefined), the Potency was 5.8 µM (active).

For `O=C(/C=C/Nc1ccc(F)c(Cl)c1)c1ccco1`, the Potency is 1.3 µM (active). In the case of `O=C1C2C3C=CC(C4CC34)C2C(=O)N1/N=C/c1ccc([N+](=O)[O-])o1` (centres undefined) it was 3.66 µM (active); in that of `O=C(Nc1cccc(/C=C/c2ccccn2)c1)c1ccc(-n2cncn2)cc1`, “inactive”; in that of `O=C(Nc1nc2ccccc2[nH]1)c1cccc([N+](=O)[O-])c1`, 2.06 µM (active). In the case of `COC(=O)c1ccc(Cl)cc1NC(=O)/C=C/c1ccc(C)o1` it was 2.06 µM (active). As for `O=C(O)c1ccc(-n2ncc(Cl)c(Cl)c2=O)cc1`, the Potency is 2.91 µM (active). Take `N#C/C(=C(/O)c1ccco1)c1nc2ccccc2[nH]1`: the Potency was 2.59 µM (active).

Take `Cc1cccc(NC(=O)Nc2ccccc2[N+](=O)[O-])n1`: the Potency was 8.2 µM (active). With `CC(=O)Nc1ccc(N=Nc2ccccc2)cc1[N+](=O)[O-]`, the Potency was 3.66 µM (active). Next, `CNc1ccccc(C(=O)/C=C/c2ccccc2OC)c1=O`: 20.6 µM (active); `Cc1cccc(N=C/C(C(=O)C(F)(F)F)=C(\O)c2ccco2)c1`: 20.6 µM (active).

With `Cn1c(SCC(=O)N/N=C/C=C\c2ccccc2[N+](=O)[O-])nc2ccccc21`, the Potency is 0.366 µM (active). In the case of `c1coc(-c2ccnc3nc(-n4cccc4)nn23)c1` it was 4.11 µM (active); in that of `Cc1ccc(-n2nc3c([n+]2[O-])CCc2c-3no[n+]2[O-])cc1`, 0.291 µM (active). Next, `O=C(Nc1ccccc1[N+](=O)[O-])C1COc2ccccc2O1` (centres undefined): 4.61 µM (active); `c1ccc(N=Nc2cn[nH]c2-c2ccco2)cc1`: 9.2 µM (active); `c1cncc(-c2nc(NCc3ccco3)c3ccccc3n2)c1`: 5.17 µM (active). Next, `CCOc1ccccc1NC(=S)NC(=O)c1ccco1`: 10.3 µM (active); `O=C(Nc1ccccn1)Nc1ccccc1Cl`: 9.2 µM (active); `O=C(Nc1ccccc1O)c1cccc(NC(=O)c2ccco2)c1`: 4.11 µM (active).

Turning to `COc1ccc2[nH]c3c(NCc4ccco4)ncnc3c2c1`, the Potency is 2.59 µM (active). As for `Fc1cccc(Cc2c(-c3ccco3)nc3c4ccccc4ccn23)c1`, the Potency was 2.91 µM (active). In the case of `FC(F)(F)c1cc(-c2cccs2)nc(NCc2ccco2)n1` it was 4.61 µM (active). Take `COc1ccc(COc2ccsc2C(=O)Nc2ccc(Cl)cc2)cc1`: the Potency was 4.61 µM (active). For `Cc1cc(NC(=O)C2CCCC2)nc2c1c(=O)oc1ccccc12`, the Potency was 2.31 µM (active). Next, `CCOc1ccccc1NC(=O)C1COc2ccccc2O1` (centres undefined): 4.61 µM (active); `O=C(CCN1C(=O)c2cccc3cccc(c23)C1=O)Nc1ccon1`: 4.61 µM (active).

For `NC(=O)c1nc(Nc2ccccc2)sc1NC(=O)c1ccccc1Br`, the Potency was 2.31 µM (active).

In the case of `CC(C)N1C/C(=C/c2cccnc2)C(=O)/C(=C/c2cccnc2)C1`, the Potency was 3.66 µM (active). In the case of `C1=C(c2ccc(-c3ccccc3)cc2)Nc2ncnn2C1c1ccco1` (centres undefined) it was 6.51 µM (active); in that of `COc1ccc(Br)cc1/C=N/Nc1ccccn1`, 2.59 µM (active).

Turning to `CCOc1ccsc1C(=O)NNC(=O)c1ccco1`, the Potency was 5.8 µM (active). Next, `COC(=O)c1sccc1NC(=O)c1ccccc1`: 20.6 µM (active); `O=c1c2cc3c(=O)n(-c4ccccc4O)c(=O)c3cc2c(=O)n1-c1ccccc1O`: “inactive”; `O=C(CCNc1cc(Cl)cc(Cl)c1)c1cccs1`: 6.51 µM (active). Turning to `O=C(CSc1nccc(-c2cccs2)n1)Nc1ccc(F)c(Cl)c1`, the Potency is 20.6 µM (active).

As to `Cc1csc2nc(NC(=O)c3ccccc3)sc(=O)c12`, the Potency was 8.2 µM (active). As for `O=C(NC(=S)Nc1cnc2ccccc2c1)c1ccccc1`, the Potency is 2.59 µM (active). Take `CCOC(=O)c1c(NC(=O)/C=C/c2ccc(C)o2)sc(C)c1C`: the Potency was 3.26 µM (active). Next, `CSc1nc(N)nc(SCC(=O)c2ccccc2)c1C#N`: 7.31 µM (active); `O=C(NC(=S)Nc1cc([N+](=O)[O-])ccc1Cl)c1ccccc1`: 2.31 µM (active). Turning to `CCN1C(=O)/C(=C\c2ccco2)C(C(=O)OC)=C1C`, the Potency was 3.26 µM (active).

Source of the values: PubChem BioAssay AID651593 (National Center for Advancing Translational Sciences (NCATS), 2012).
